Experimental findings from PubChem BioAssay (NCI) are described below.

Experiment in all cases: NCI-60 one-dose screen, 48 h (100 = growth as untreated, 0 = no growth, -100 = all killed)
One experiment concerns HCT-15 colon. To be noted: 10 µM unless noted.
The subject of another experiment is HT29 colon. To be noted: 10 µM unless noted.
Another experiment deals with SNB-75 CNS. To be noted: 10 µM unless noted.
A further experiment concerns SNB-19 CNS. To be noted: 10 µM unless noted.
In a further experiment the test system is U251 CNS. The conditions noted are these: 10 µM unless noted.
A further experiment relates to PC-3 prostate. The conditions noted are these: 10 µM unless noted.
The next experiment relates to SK-MEL-5 melanoma. The conditions noted are these: 10 µM unless noted.
The subject of the next experiment is UACC-62 melanoma. To be noted: 10 µM unless noted.
For another experiment, the system named is LOX IMVI melanoma. To be noted: 10 µM unless noted.
The test system of a further experiment is SK-MEL-28 melanoma. To be noted: 10 µM unless noted.
The test system of the next experiment is SK-MEL-2 melanoma. To be noted: 10 µM.
The next experiment relates to EKVX NSCLC. To be noted: 10 µM unless noted.
Another experiment concerns SN12C renal. To be noted: 10 µM unless noted.
The subject of the next experiment is UO-31 renal. The conditions noted are these: 10 µM unless noted.
For another experiment, the system named is TK-10 renal. To be noted: 10 µM unless noted.
The subject of another experiment is ACHN renal. To be noted: 10 µM unless noted.
For a further experiment, the system named is CAKI-1 renal. To be noted: 10 µM unless noted.
The subject of the next experiment is CCRF-CEM leukemia. The conditions noted are these: 10 µM unless noted.
For another experiment, the system named is MOLT-4 leukemia. To be noted: 10 µM unless noted.
The test system of a further experiment is A498 renal. The conditions noted are these: 10 µM unless noted.

This is part of a sample that, as a whole, favours compounds with a hit. Of some 83,000 tested, about 20% had one in any assay.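 Results are percent growth after 48 hours of single-concentration exposure. 100 means growth as in untreated cells, lower positive values show inhibition; negative values down to -100 show cell death.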 A number with no mark means an inactive call. Active and inactive are the calls of the source. How the source made its calls: active means growth percent below 10; inactive means the rest.

For `O=C(NO)c1ccc(Cn2c(=O)n(CCc3ccccc3)c(=O)c3ccccc32)cc1`, the growth with HCT-15 colon is 28.6%; with HT29 colon it was 42.3%; with SNB-75 CNS it was 54.3%; in the experiment with SNB-19 CNS, 45.2%; with U251 CNS, 23.8%; in the experiment with PC-3 prostate it was 20.3%. Besides, the growth was 34.8% in the experiment with SK-MEL-5 melanoma; 3.79% (active) with UACC-62 melanoma; 12.9% with LOX IMVI melanoma; 13.4% with SK-MEL-28 melanoma; 45.7% in the experiment with SK-MEL-2 melanoma; 38.8% with EKVX NSCLC. For the same compound, the growth is 38.5% in the experiment on SN12C renal; 17.3% in the experiment on UO-31 renal; 43.4% in the experiment with TK-10 renal; 25.8% in the experiment on ACHN renal; 27.2% in the experiment with CAKI-1 renal; 4.6% (active) with CCRF-CEM leukemia. Further, the growth with MOLT-4 leukemia was 3.88% (active).

Turning to `N#Cc1cc2[nH]c3ccc(OC(F)(F)F)cc3c2oc1=O`, the growth with HCT-15 colon is 58.8%; with HT29 colon, 79.6%; in the experiment on SNB-75 CNS, 53.6%; in the experiment on SNB-19 CNS it was 93.6%; in the experiment with U251 CNS it was 73.2%; with PC-3 prostate, 60.3%. The growth is 70.8% in the experiment on SK-MEL-5 melanoma; 88.9% with UACC-62 melanoma; 74.5% in the experiment with LOX IMVI melanoma; 93% in the experiment with SK-MEL-28 melanoma; 66.5% in the experiment with SK-MEL-2 melanoma; 76.1% in the experiment with EKVX NSCLC. Further, the growth is 95.9% in the experiment with SN12C renal; 59.1% in the experiment on UO-31 renal; 132% with TK-10 renal; 84.4% in the experiment on ACHN renal; 76.8% with A498 renal; 90.4% in the experiment on CCRF-CEM leukemia. In addition, the growth in the experiment on MOLT-4 leukemia is 84.5%.

In the case of `COc1ccc2c(CCCc3ccc(Cl)cc3Cl)c3[n+](cc2c1OC)CCc1cc2c(cc1-3)OCO2`, the growth with HCT-15 colon is 24.4%; in the experiment with HT29 colon it was -15.6% (active); in the experiment on SNB-75 CNS it was 15.2%; in the experiment with SNB-19 CNS, 16.7%; with U251 CNS, 3.76% (active); in the experiment with PC-3 prostate, -14.2% (active). In addition, the growth was -99.6% (active) in the experiment with SK-MEL-5 melanoma; -68.2% (active) with UACC-62 melanoma; -80.3% (active) in the experiment on LOX IMVI melanoma; -35.6% (active) in the experiment on SK-MEL-28 melanoma; -22.8% (active) in the experiment with SK-MEL-2 melanoma; 23.1% in the experiment on EKVX NSCLC. Besides, the growth was -24.9% (active) in the experiment with SN12C renal; 25.4% in the experiment on UO-31 renal; 0.636% (active) in the experiment on TK-10 renal; 21.9% with ACHN renal; 71.9% with CAKI-1 renal; 5.42% (active) in the experiment with CCRF-CEM leukemia. The growth in the experiment on MOLT-4 leukemia is -9.91% (active).

As for `CCOC(=O)C1=C(C)NC(=O)NC1c1cc(=O)oc2ccc(C)cc12` (stereo unspecified), the growth with HCT-15 colon was 104%; in the experiment on HT29 colon, 95.2%; with SNB-75 CNS it was 97%; with SNB-19 CNS it was 106%; in the experiment with U251 CNS, 102%; in the experiment on PC-3 prostate, 97.2%. The growth was 98.2% in the experiment on SK-MEL-5 melanoma; 99% in the experiment with UACC-62 melanoma; 97.5% with LOX IMVI melanoma; 107% in the experiment on SK-MEL-28 melanoma; 95.6% in the experiment with SK-MEL-2 melanoma; 95.2% with EKVX NSCLC. The growth with SN12C renal is 101%; in the experiment on UO-31 renal, 93.1%; with TK-10 renal, 97.1%; in the experiment with ACHN renal, 114%; with A498 renal, 104%; in the experiment with CCRF-CEM leukemia, 101%. Moreover, in the experiment on MOLT-4 leukemia, the growth is 99.1%.

For `COc1cnc2c(c1)C(=O)c1c-2n(CCCN2CCOCC2)c(=O)c2cc(Cl)ccc12`, the growth in the experiment on HCT-15 colon was 43.9%; with HT29 colon, 8.04% (active); in the experiment with SNB-75 CNS it was 45.9%; in the experiment on SNB-19 CNS it was 28.6%; in the experiment on U251 CNS it was 8.25% (active); with PC-3 prostate, 32%. Besides, the growth is -9.63% (active) in the experiment on SK-MEL-5 melanoma; 4.37% (active) in the experiment with UACC-62 melanoma; -36.6% (active) in the experiment on LOX IMVI melanoma; 66.4% in the experiment on SK-MEL-28 melanoma; 92.1% with SK-MEL-2 melanoma; 54.2% with EKVX NSCLC. In addition, the growth in the experiment on SN12C renal is 21.6%; in the experiment on UO-31 renal, 13.8%; in the experiment with TK-10 renal it was 83.1%; in the experiment with ACHN renal, 6.75% (active); in the experiment on CAKI-1 renal, 18.3%; in the experiment on CCRF-CEM leukemia, 1.33% (active). Also, the growth in the experiment with MOLT-4 leukemia was -17.8% (active).

As to `N#Cc1c(-c2ccc(C(F)(F)F)cc2)c(F)c(NCCC2CCC(O)C2)n2c1nc1ccccc12` (stereo unspecified), the growth with HCT-15 colon was 49.6%; in the experiment on HT29 colon, 17.8%; in the experiment with SNB-75 CNS it was 68%; in the experiment with SNB-19 CNS, 78.3%; in the experiment on U251 CNS, 61.4%; with PC-3 prostate, 37.8%. Moreover, the growth with SK-MEL-5 melanoma is 61.8%; in the experiment with UACC-62 melanoma, 72.7%; in the experiment on LOX IMVI melanoma it was 6.38% (active); in the experiment on SK-MEL-28 melanoma, 61.8%; with SK-MEL-2 melanoma, 101%; with EKVX NSCLC, 43.8%. Further, the growth in the experiment on SN12C renal was 49.1%; in the experiment with UO-31 renal it was 52.6%; in the experiment on TK-10 renal it was 83.6%; in the experiment on ACHN renal, 61.2%; with A498 renal, 35.4%; in the experiment on CCRF-CEM leukemia, 17.9%.

Consider `Cc1cc2c(-c3nc4ccccn4c3NC3CCCCC3)c(O)c(O)cc2c(O)c1-c1c(C)cc2c(-c3nc4ccccn4c3NC3CCCCC3)c(O)c(O)cc2c1O`, for which the growth in the experiment on HCT-15 colon was 19.9%; in the experiment on HT29 colon it was 25.7%; in the experiment on SNB-75 CNS it was 28%; in the experiment on SNB-19 CNS, 25.3%; with U251 CNS it was 19.8%; in the experiment on PC-3 prostate, 18.4%. For the same compound, the growth in the experiment on SK-MEL-5 melanoma is 23.9%; with UACC-62 melanoma it was -1.66% (active); with LOX IMVI melanoma, 27.4%; with SK-MEL-28 melanoma, 38.9%; with SK-MEL-2 melanoma, 38.9%; with EKVX NSCLC, 27.1%. Besides, the growth in the experiment on SN12C renal was 33%; in the experiment with UO-31 renal, 35.3%; in the experiment on TK-10 renal, 27.5%; with ACHN renal, 18.8%; in the experiment with A498 renal, 71.4%; in the experiment on CCRF-CEM leukemia it was 23.5%. The growth in the experiment with MOLT-4 leukemia is 43.6%.

As to `CC(C)(C)C(=O)OCOP(=O)(OCOC(=O)C(C)(C)C)C1CCCN(OC(=O)c2ccccc2)C1=O` (stereo unspecified), the growth in the experiment with HCT-15 colon was 28.6%; in the experiment with HT29 colon it was 5.75% (active); with SNB-75 CNS, 73.1%; in the experiment with SNB-19 CNS, 14%; in the experiment on U251 CNS it was 6.63% (active); with PC-3 prostate it was 49.7%. In addition, the growth is -28% (active) in the experiment on SK-MEL-5 melanoma; 4.95% (active) with UACC-62 melanoma; 40.1% with LOX IMVI melanoma; -11.1% (active) in the experiment with SK-MEL-28 melanoma; 51% with SK-MEL-2 melanoma; 21.4% in the experiment with EKVX NSCLC. Also, the growth in the experiment on SN12C renal is 4.97% (active); with UO-31 renal, 11.5%; in the experiment on TK-10 renal it was 11.7%; in the experiment with ACHN renal, 15.7%; with A498 renal, 10.9%; with CCRF-CEM leukemia, 4.03% (active). Also, in the experiment with MOLT-4 leukemia, the growth is 7.12% (active).
